Holding throughout (assay): DAPPL (digital affinity profiling via proximity ligation, sequencing); 10 mM Tris-HCl pH 7.5, 50 mM NaCl, 1 mM DTT, 4% glycerol, room temperature, 30 min; GST-TFs on glutathione beads, 16-mer random dsDNA library, 0.1% formaldehyde crosslink after washing; high values mean tight binding
Common to all, as to settings: protein: recombinant; tags: N-terminal GST; dsDNA, one strand shown

One assay concerns the target T1, FLI1 (Homo sapiens, UniProt Q01543 1-452).
T1 sequence: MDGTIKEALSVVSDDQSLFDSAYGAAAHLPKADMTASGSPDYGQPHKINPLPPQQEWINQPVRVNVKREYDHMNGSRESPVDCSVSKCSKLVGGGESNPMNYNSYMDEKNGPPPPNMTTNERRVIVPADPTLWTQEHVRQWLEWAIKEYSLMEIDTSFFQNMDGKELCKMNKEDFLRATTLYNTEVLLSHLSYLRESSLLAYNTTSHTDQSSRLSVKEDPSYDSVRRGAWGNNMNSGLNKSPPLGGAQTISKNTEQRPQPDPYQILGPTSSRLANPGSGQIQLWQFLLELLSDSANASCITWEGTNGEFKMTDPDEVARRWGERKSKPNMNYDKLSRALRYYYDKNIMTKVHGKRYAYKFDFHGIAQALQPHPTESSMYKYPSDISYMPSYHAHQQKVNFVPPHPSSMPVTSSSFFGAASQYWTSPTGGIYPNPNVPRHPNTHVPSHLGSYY
The procedure, abridged: (§1)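 Each value of binding signal is a hexamer's read frequency for a factor divided by the same hexamer's frequency in the tag-only sample. Barcoded, bead-captured GST fusions of human transcription factors made in yeast were pooled with that sample and incubated with 200 nmole of a random double-stranded 16-mer DNA library in Tris/NaCl/DTT/glycerol buffer at room temperature for 30 min. Washing, 0.1% formaldehyde crosslinking, proximity ligation, PCR and Illumina NextSeq500 sequencing followed.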

A further assay deals with T2, ELK1 (Homo sapiens, UniProt P19419 1-428).
T2 sequence: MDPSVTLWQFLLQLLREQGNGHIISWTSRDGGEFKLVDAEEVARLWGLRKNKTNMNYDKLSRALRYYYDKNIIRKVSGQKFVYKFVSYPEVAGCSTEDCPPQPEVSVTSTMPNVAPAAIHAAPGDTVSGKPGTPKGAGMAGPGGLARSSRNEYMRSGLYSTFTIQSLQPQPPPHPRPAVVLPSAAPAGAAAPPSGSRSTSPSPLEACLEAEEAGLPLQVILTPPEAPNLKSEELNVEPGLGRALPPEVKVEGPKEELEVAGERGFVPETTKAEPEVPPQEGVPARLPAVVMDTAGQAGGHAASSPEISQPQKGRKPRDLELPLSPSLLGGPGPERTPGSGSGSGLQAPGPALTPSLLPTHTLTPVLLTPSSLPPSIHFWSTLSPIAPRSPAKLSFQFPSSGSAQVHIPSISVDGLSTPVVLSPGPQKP
The procedure, abridged:
as §1

The target of a further assay is T3, GABPA (Homo sapiens, UniProt Q06546 1-454).
T3 sequence: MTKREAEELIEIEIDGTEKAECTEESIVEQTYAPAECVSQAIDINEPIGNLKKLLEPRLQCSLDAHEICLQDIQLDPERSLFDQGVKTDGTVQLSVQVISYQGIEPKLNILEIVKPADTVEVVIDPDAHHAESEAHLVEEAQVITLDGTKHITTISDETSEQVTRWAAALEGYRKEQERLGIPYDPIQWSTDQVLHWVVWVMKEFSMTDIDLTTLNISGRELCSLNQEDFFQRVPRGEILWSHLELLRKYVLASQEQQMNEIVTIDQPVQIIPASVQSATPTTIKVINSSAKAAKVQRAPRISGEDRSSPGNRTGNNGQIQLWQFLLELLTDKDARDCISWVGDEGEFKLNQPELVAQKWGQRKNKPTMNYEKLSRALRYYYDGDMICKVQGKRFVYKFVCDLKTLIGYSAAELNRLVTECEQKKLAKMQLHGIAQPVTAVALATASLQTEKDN
The procedure, abridged:
as §1

A further assay has as its target T4, ERG (Homo sapiens, UniProt P11308 1-479).
T4 sequence: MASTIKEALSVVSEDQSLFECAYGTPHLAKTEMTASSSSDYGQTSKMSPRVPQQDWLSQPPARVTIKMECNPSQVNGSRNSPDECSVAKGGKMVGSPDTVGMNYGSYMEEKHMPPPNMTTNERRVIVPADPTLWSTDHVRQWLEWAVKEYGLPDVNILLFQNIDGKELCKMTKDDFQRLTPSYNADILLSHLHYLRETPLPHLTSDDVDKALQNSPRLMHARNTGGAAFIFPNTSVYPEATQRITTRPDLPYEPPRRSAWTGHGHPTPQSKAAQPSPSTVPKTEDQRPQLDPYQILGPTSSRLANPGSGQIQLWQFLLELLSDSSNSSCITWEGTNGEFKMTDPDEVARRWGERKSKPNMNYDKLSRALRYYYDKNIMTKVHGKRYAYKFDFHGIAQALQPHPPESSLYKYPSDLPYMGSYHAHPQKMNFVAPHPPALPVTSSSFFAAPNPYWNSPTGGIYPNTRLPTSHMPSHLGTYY
Summed up:
as §1

A further assay deals with ELF1 (Homo sapiens, UniProt P32519 1-619). Summed up: as §1
Sequence of ELF1 (P32519 whole entry): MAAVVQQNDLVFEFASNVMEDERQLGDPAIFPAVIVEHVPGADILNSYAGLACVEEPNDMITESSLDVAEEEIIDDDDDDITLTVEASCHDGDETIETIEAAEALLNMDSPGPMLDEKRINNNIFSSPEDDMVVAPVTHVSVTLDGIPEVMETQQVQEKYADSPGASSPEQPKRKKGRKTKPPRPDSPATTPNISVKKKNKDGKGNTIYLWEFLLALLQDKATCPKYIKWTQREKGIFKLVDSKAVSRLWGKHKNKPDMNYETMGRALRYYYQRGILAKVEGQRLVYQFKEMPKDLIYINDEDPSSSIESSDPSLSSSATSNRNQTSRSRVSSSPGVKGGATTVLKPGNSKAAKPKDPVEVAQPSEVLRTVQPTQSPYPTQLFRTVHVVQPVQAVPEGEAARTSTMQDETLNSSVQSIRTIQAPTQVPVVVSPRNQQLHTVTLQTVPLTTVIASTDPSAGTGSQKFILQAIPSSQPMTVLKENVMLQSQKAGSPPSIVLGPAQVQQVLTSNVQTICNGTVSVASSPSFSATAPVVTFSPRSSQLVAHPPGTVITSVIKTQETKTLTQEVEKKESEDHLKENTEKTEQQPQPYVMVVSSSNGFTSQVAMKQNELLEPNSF
A further assay deals with T5, EHF (Homo sapiens, UniProt Q9NZC4 1-300).
T5 sequence: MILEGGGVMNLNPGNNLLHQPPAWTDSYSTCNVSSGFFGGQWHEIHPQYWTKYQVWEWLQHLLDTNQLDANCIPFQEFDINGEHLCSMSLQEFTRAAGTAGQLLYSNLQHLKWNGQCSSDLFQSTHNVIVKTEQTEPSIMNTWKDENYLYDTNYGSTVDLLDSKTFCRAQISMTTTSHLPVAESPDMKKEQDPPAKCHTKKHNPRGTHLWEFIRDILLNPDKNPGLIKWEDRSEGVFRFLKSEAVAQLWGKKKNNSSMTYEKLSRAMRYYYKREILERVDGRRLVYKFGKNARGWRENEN
Summed up: as §1

The target of a further assay is SPI1 (Homo sapiens, UniProt P17947 1-270). Summed up:
as §1

A further assay has as its target SPIB (Homo sapiens, UniProt Q01892 1-262). Summed up: as §1
Another assay concerns the target T6, ELK3 (Homo sapiens, UniProt P41970 1-407).
T6 sequence: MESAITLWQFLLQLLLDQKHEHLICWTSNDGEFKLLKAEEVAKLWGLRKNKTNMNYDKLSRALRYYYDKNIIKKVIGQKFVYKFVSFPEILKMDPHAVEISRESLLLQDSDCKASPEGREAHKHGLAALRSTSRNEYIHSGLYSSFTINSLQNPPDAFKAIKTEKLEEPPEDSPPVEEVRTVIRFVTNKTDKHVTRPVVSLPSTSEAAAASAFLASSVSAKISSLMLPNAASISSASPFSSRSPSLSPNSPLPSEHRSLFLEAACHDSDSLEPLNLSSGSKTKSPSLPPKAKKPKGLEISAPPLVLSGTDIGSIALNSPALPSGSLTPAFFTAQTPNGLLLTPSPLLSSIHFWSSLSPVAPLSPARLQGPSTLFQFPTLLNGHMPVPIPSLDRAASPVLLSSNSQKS
Summed up:
as §1

The next assay has as its target ETV5 (Homo sapiens, UniProt P41161 1-510). The procedure, abridged:
as §1

The target of the next assay is T7, SPIC (Homo sapiens, UniProt Q8N5J4 1-248).
T7 sequence: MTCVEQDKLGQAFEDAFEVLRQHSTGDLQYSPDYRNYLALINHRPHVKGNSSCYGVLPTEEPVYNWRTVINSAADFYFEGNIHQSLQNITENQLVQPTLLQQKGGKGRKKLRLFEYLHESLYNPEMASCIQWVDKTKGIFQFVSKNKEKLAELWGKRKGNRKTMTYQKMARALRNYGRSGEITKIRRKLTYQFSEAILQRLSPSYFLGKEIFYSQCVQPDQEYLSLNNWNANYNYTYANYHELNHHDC
Summed up: as §1

For another assay, the target named is ELF4 (Homo sapiens, UniProt Q99607 1-663). Summed up:
as §1

The next assay deals with T8, ELK4 (Homo sapiens, UniProt P28324-2 1-405).
T8 sequence: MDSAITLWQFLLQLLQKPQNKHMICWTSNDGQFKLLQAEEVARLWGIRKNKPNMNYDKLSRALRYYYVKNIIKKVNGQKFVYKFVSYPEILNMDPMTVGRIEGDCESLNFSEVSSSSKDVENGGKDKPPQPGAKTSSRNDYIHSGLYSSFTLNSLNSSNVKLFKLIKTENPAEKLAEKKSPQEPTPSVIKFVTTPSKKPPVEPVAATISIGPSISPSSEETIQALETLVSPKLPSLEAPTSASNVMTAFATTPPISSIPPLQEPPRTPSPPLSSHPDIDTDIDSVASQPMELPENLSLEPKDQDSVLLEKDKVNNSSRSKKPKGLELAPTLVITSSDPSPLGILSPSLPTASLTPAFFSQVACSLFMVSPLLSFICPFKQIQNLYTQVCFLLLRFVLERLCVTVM
Summed up:
as §1

The next assay addresses T9, ETV2 (Homo sapiens, UniProt O00321 1-342).
T9 sequence: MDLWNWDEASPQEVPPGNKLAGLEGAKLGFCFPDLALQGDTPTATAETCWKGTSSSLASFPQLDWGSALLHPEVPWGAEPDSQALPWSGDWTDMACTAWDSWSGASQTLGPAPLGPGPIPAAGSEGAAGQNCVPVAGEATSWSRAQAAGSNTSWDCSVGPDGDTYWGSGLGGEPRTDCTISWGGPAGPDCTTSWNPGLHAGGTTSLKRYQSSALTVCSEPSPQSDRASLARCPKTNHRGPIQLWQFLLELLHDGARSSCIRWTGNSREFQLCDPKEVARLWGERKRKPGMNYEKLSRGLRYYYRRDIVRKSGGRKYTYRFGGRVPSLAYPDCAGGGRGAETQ
The procedure, abridged:
as §1

In the next assay the target is T10, ELF3 (Homo sapiens, UniProt P78545 1-371).
T10 sequence: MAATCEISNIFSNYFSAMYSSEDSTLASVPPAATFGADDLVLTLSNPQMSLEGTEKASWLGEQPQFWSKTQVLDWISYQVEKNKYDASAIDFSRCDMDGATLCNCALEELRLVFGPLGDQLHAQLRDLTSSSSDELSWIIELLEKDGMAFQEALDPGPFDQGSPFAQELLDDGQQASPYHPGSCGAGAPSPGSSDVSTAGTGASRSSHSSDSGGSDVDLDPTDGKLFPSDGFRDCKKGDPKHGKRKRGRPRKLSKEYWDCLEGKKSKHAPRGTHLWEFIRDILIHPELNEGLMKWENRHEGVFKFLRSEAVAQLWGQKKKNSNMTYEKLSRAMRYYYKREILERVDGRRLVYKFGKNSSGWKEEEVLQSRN
The procedure, abridged: as §1

The next assay addresses ETV1 (Homo sapiens, UniProt P50549 1-477). Summed up:
as §1

Another assay deals with T11, FEV (Homo sapiens, UniProt Q99581 1-238).
T11 sequence: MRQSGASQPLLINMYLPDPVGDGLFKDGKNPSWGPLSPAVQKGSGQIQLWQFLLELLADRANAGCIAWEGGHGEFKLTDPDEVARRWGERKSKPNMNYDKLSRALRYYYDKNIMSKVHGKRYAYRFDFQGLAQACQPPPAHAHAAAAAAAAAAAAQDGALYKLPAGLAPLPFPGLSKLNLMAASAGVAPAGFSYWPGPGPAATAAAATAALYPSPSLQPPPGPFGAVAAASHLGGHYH
Summed up: as §1

The target in the next assay is CRX (Homo sapiens, UniProt O43186 1-299). The procedure, abridged:
as §1

Sequence of SPIB (Q01892 whole entry): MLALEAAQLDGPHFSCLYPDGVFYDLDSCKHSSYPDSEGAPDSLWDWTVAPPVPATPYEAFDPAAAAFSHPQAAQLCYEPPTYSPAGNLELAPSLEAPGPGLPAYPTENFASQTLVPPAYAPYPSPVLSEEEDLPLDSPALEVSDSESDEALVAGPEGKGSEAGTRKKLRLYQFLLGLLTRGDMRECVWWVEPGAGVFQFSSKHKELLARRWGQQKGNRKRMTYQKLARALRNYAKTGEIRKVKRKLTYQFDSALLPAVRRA
Sequence of ELF4 (Q99607 whole entry): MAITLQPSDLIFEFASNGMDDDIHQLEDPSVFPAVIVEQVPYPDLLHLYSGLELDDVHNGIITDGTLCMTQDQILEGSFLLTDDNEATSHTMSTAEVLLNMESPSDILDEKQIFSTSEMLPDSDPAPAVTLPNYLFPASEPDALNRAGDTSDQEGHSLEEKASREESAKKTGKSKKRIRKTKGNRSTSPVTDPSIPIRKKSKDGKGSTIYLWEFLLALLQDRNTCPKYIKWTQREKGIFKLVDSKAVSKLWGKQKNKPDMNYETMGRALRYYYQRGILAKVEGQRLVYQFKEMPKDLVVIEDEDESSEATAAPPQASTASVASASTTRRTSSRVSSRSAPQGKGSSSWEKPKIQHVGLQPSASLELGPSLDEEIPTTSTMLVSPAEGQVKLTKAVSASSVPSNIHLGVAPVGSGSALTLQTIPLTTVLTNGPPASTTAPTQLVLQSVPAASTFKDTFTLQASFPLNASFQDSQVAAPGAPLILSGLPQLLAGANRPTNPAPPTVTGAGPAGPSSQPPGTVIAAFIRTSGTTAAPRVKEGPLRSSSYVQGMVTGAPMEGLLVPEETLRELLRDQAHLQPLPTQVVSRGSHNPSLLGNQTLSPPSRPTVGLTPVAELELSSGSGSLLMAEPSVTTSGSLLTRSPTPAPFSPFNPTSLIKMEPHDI
Sequence of ETV5 (P41161 whole entry): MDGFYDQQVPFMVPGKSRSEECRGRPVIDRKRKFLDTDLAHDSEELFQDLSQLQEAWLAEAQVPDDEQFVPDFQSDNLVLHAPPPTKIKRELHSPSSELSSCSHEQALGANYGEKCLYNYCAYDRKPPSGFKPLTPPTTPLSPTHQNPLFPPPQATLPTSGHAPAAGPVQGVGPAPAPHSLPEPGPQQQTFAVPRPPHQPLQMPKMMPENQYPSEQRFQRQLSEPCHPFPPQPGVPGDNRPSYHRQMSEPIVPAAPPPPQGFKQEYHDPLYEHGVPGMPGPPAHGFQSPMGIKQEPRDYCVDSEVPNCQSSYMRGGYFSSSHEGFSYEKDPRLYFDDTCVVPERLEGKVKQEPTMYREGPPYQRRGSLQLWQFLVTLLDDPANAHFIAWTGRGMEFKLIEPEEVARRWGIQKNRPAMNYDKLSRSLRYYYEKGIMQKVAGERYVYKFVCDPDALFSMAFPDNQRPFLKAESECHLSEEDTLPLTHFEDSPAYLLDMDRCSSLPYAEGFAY
Sequence of ETV1 (P50549 whole entry): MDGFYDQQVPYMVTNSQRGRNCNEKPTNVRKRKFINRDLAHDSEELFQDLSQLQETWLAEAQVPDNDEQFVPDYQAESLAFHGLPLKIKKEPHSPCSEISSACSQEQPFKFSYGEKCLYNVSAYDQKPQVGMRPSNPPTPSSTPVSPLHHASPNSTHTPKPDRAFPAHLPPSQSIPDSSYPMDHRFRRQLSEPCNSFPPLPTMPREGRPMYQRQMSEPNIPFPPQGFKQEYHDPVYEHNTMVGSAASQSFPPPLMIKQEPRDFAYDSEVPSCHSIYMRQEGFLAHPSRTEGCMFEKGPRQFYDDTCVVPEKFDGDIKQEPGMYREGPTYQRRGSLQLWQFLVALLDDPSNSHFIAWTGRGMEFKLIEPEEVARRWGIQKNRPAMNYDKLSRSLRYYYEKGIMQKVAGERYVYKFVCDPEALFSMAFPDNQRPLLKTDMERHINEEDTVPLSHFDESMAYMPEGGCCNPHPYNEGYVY
Sequence of CRX (O43186 whole entry): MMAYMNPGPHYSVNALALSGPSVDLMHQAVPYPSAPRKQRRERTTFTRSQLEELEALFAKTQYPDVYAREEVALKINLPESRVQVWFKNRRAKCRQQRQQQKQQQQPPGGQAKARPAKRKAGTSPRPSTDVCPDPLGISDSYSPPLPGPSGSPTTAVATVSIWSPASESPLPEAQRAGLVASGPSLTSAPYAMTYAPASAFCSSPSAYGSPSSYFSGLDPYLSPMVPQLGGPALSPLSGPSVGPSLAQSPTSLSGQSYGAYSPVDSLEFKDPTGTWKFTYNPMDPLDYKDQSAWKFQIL

CGACGC: the binding signal in the assay with FLI1 is 1.11 fold enrichment (6-mer frequency, TF over GST control); with ELK1, 1.11 fold enrichment (6-mer frequency, TF over GST control); with GABPA it was 1.04 fold enrichment (6-mer frequency, TF over GST control); in the assay with ERG, 1.05 fold enrichment (6-mer frequency, TF over GST control); with ELF1, 1.16 fold enrichment (6-mer frequency, TF over GST control); with EHF it was 1.06 fold enrichment (6-mer frequency, TF over GST control). The binding signal in the assay with SPI1 was 1.06 fold enrichment (6-mer frequency, TF over GST control); in the assay with SPIB, 1.08 fold enrichment (6-mer frequency, TF over GST control); with ELK3 it was 1.01 fold enrichment (6-mer frequency, TF over GST control); in the assay with ETV5 it was 1.07 fold enrichment (6-mer frequency, TF over GST control); in the assay with SPIC it was 1.09 fold enrichment (6-mer frequency, TF over GST control); with ELF4 it was 1.09 fold enrichment (6-mer frequency, TF over GST control). Further, the binding signal in the assay with ELK4 is 1.07 fold enrichment (6-mer frequency, TF over GST control); with ETV2, 1.16 fold enrichment (6-mer frequency, TF over GST control); in the assay with ELF3, 1.28 fold enrichment (6-mer frequency, TF over GST control); in the assay with ETV1, 1.01 fold enrichment (6-mer frequency, TF over GST control).
Regarding TCATGG, the binding signal with FLI1 was 1.11 fold enrichment (6-mer frequency, TF over GST control); with ELK1, 1.05 fold enrichment (6-mer frequency, TF over GST control); with GABPA it was 1.11 fold enrichment (6-mer frequency, TF over GST control); with ERG, 1.15 fold enrichment (6-mer frequency, TF over GST control); with ELF1 it was 1.18 fold enrichment (6-mer frequency, TF over GST control); in the assay with EHF it was 1.12 fold enrichment (6-mer frequency, TF over GST control). Besides, the binding signal with SPI1 was 1.08 fold enrichment (6-mer frequency, TF over GST control); with SPIB, 1.11 fold enrichment (6-mer frequency, TF over GST control); with ELK3 it was 1.16 fold enrichment (6-mer frequency, TF over GST control); with FEV, 1.05 fold enrichment (6-mer frequency, TF over GST control); with ETV5, 1.09 fold enrichment (6-mer frequency, TF over GST control); with SPIC it was 1.16 fold enrichment (6-mer frequency, TF over GST control). Besides, the binding signal is 1.07 fold enrichment (6-mer frequency, TF over GST control) in the assay with ELF4; 1.05 fold enrichment (6-mer frequency, TF over GST control) with ELK4; 1.04 fold enrichment (6-mer frequency, TF over GST control) with ETV2; 1.16 fold enrichment (6-mer frequency, TF over GST control) with ELF3; 1.07 fold enrichment (6-mer frequency, TF over GST control) in the assay with CRX.
